Sampled rows, rich in hits. Any-hit rate of the full collection: about 11%.
ALDH1A1 block – ALDH1A1 (human) enzyme inhibition; hit rate 7.3% among 220,000; Purified ALDH1A1, NADH fluorescence, propionaldehyde substrate; Potency, µM (top dose mostly 75.3 µM), usual class: inhibitors
Target sequence (P00352 whole entry, looked up): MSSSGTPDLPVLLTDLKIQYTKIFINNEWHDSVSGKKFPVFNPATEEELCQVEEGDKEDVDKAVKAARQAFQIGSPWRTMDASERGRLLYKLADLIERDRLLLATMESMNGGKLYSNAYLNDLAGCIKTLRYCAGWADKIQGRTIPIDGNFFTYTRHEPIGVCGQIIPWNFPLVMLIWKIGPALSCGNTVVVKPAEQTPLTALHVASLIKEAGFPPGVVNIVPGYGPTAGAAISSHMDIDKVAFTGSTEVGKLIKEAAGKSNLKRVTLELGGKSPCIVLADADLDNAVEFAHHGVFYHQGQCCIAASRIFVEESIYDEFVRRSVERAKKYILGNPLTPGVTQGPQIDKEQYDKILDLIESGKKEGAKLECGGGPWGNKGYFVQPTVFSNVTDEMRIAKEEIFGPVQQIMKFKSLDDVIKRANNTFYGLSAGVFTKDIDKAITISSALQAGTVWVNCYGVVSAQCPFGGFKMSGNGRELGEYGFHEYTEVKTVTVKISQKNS
KDM4E inh – JMJD2E (human) inhibition. B2RXH2. JMJD2E catalytic domain, FDH-coupled NADH fluorescence (FDH is formaldehyde dehydrogenase). Potency, µM (titrated, usually from 57.1 µM), most hits filed as inhibitors. hit rate 1.6% among 230,000. AID 2147; note: nearly all actives have a fitted effect of over 50% in size
PNC inhibitor – inhibitors of perinucleolar compartment assembly; PC3M PTB-GFP, PNC prevalence imaging, 16 h; active compounds read low; activity change (PNC), negative = inhibition, % at 10 µM; hit rate 3.1% among 140,000; AID 2417;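 active = readout at or below -70, meaning at least 70% loss of cells showing the perinucleolar compartment, a nuclear body marking cancer cells; inconclusive = readout between -30 and a set limit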
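Read-out is percentage of cells bearing a perinucleolar compartment, from automated 20x imaging of fixed, Hoechst-stained PC3M PTB-GFP cells. Cells were seeded 4 h, then exposed 16 h to compound (23 nl of library stock) in duplicate plates.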
HPGD block – HPGD (human) dehydrogenase inhibition; Potency, µM, usual class: inhibitors; purified HPGD, NADH fluorescence kinetic, PGE2 substrate; P15428; hit rate 4.3% among 150,000
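20 nM HPGD preincubated 15 min at room temperature with compound in 50 mM Tris-HCl pH 8, 0.01% Tween 20. Started with 1 mM NAD+ and 30 uM prostaglandin E2; NADH fluorescence (360/450 nm) read 5 times over 30-s intervals, last minus first.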
A number is an active result; i = inactive; ? = inconclusive; nt = not tested or not shown; [ ] = dose if it differs, or a comment. Unless noted, calls come from the whole dose curve; as a rule, active = well fitted inhibition curve with a large enough effect (not every such curve was filed as active); inconclusive = small, poorly fitted or top-dose-only effect, or another doubt; inactive = no such curve, though single readings can be large or run the other way.

SMILES	ALDH1A1 block	KDM4E inh	PNC inhibitor	HPGD block
CCc1ccc(OCCn2cccn2)cc1	i	i	nt	nt
Cc1oc(-c2ccc(-c3ccccc3)cc2)nc1CN1CCN(CC(=O)N(C)C)CC1	i	?	nt	nt
CCC(Sc1ccc2nnc(-c3ccc(OC)c(OC)c3)n2n1)C(=O)O (configuration not stated)	?	?	i	14µM
CCN(C(=O)CN1C(=S)NC(C)(C)CC1C)c1ccc(C)c(C)c1 (configuration not stated)	28µM	i	nt	nt
CC(NC(=O)Nc1ccc(O)cc1)(C(F)(F)F)C(F)(F)F	i	?	-100	i
Cc1cccc(N/N=C/c2ccccc2O)c1	25µM	i	i	?
N#CC1=C(SCC(=O)c2cc3ccccc3oc2=O)NC(=O)C(C#N)C12CCCC2 (configuration not stated)	1.12µM	?	i	?
NC(=O)c1c(NC(=O)COC(=O)CSc2nnc(-c3ccc(Cl)cc3)o2)sc2c1CCC2	i	i	i	?
O=C(c1ccccc1Cl)N1CCC(n2cccc2)CC1	i	i	nt	nt
Cn1cccc1C(=O)N1CCC2(CCCN(c3ccccc3)C2)CC1	?	nt	nt	i
O=C(COC(=O)Cn1c(C(F)(F)F)nc2ccccc21)Nc1ccc2c(c1)OCCO2	i	i	i	i
O=C(CCCn1c(SCC(=O)c2ccc(F)cc2)nc2ccccc2c1=O)NCc1ccccc1	i	i	i	i
CN(C)S(=O)(=O)c1ccc(Cl)c(NC(=O)COC(=O)c2ccc3c(c2)NC(=O)CS3)c1	3.5µM	i	nt	nt
COC(=O)c1ccc(C(NC(=O)OCc2ccccc2)/C(F)=C/[C@@H](C)C(=O)N(C)Cc2cccnc2)cc1 (some centres not stated)	?	i	nt	i
CC(C)CN1CCC2(CC1)CCN(C(=O)c1cnccn1)CC2	i	nt	nt	i
COc1ccccc1N(CC(=O)Nc1cc(C)on1)S(=O)(=O)c1ccc(Cl)cc1	i	i	i	14µM
O=c1cc(-c2ccccc2O)oc2c1ccc1ccccc12	i	i	nt	i
O=C(NCc1ccco1)c1cnc2sccn2c1=O	?	i	?	?
COc1ccc(-c2cc(C(=O)O)c3c(C)nn(-c4ccccn4)c3n2)cc1	?	?	i	?
CC(C)(C)OC(=O)N1CCC(C(=O)N2CCCCCC2)CC1	i	i	?	14.1µM
COc1ccc(C(C)=O)cc1COC(=O)CNC(=O)c1ccccc1F	7.1µM	i	?	?
Cc1ccc(S(=O)(=O)N2CCC(C)CC2)cc1[N+](=O)[O-]	?	i	nt	nt
CCOc1cc(/C=N/Nc2cccc(C(=O)O)c2)ccc1OC(=O)c1ccccc1	40µM	i	nt	nt
COCC(=O)N1CCc2nc(-c3ccc(OC)cc3C)c3c(c2C1)CO[C@@H](c1ccccc1)C3	i[13.5 µM]	i[11.4 µM]	nt	i
CC[C@H]1CN(C)[C@H]2Cc3c([nH]c4ccccc34)C(=O)C[C@H]1[C@H]2C(=O)OC	?	nt	nt	i
SMILES	ALDH1A1 block	KDM4E inh	PNC inhibitor	HPGD block
C=CCNC(=O)CSc1nc2cc(C(=O)OCC)ccc2n1CC	i	i	?	25.1µM
O=C1c2ccccc2C(=O)N1OCc1ccccc1[N+](=O)[O-]	25µM	i	nt	nt
O=C(Sc1nnc(-c2ccccc2)o1)N1c2ccccc2Sc2ccccc21	22µM	?	i	14µM
Cc1ccc(NC(=O)NNC(=O)c2ccccc2)cc1	i	i	nt	nt
O=C(Cn1cnc2cc([N+](=O)[O-])ccc2c1=O)NCCc1ccc(F)cc1	31.6µM	i	nt	nt
CC1CCc2sc(C(=O)OCC(=O)NCc3ccccc3)cc2C1 (configuration not stated)	i	i	-94	nt
COc1ccc(CCNC(=S)Nc2ccccc2)cc1	i	i	nt	nt
CN(C)c1ccc(/C=C(/C(=O)c2ccc(Cl)cc2Cl)n2cncn2)cc1	1.1µM	i	i	i
Cc1onc(NC(=O)c2ccc(Cl)cc2Cl)c1Br	?	i	nt	nt
CCN(CC)C(=O)CSc1nnc(CSc2ncccn2)n1C	nt	i	nt	nt
Cc1ccc(C(CC(=O)NCCCN(C)C)c2ccc(OC(C)C)cc2)cc1 (configuration not stated)	nt	i	nt	nt
Cc1ccc(CC(=O)NCC(C)C)cc1	i	i	?	17.8µM
Cc1ccc(-c2nnc3n2CCCCC3)cc1	i	i	i	5µM
O=c1cc(CSc2nnc(-c3ccco3)o2)c2ccccc2[nH]1	i	i	i	20µM
COc1cc(/C=C2/SC(=NCc3ccccc3)N(Cc3ccccc3)C2=O)ccc1O	2.2µM	i	i	i
Cc1ccc(-c2nnc(N3CCN(C(=O)COc4ccccc4)CC3)c3ccccc23)cc1	28µM	i	i	i
COc1cc(/C=N/NC(=O)c2ccc(CSc3nc4ccccc4[nH]3)cc2)cc(OC)c1OC	?	i	-85	?
COc1cccc(-c2ccc3ncnc(N(C)C)c3c2)c1	i	nt	nt	nt
CCSc1nnc(NC(=O)C(C(F)(F)F)C(F)(F)F)s1	18µM	i	i	3.5µM
Cc1nn(C)c(C(=O)NNC(=S)NCc2ccco2)c1Br	?	i	nt	nt
